Data as given in PubChem BioAssay AID686971 (National Center for Advancing Translational Sciences (NCATS), 2013).
Out of some 360,000 compounds screened, about 7,500 (2.1%) were called active. Inconclusive results (about 8%) are left out. Shown is part of a subset that was picked to be rich in actives. Where a call stands in place of a potency, no number is given. A number with no mark means an inactive call. Calls come from the whole dose curve; as a rule, active = well fitted cell-killing curve with a large enough effect; inconclusive = small, poorly fitted or top-dose-only effect, or effect the other way, or another doubt; inactive = no such curve, though single readings can be large or run the other way.

Test: qHTS for induction of synthetic lethality in tumor cells producing 2HG: qHTS for the HT-1080-IDH1KD cell line
Conditions: HT-1080 IDH1 knockdown viability, ATP luminescence, 48 h; series mostly up to 46.1 µM
Excerpt: Unbiased genomic sequencing for 22 glioma genomes found recurrent mutation of IDH1 on chromosome 2q33, a gene encoding the cytosolic isoform of IIDH1 associated with the tri-carboxylic acid cycle (TCA) that catalyzes the oxidative decarboxylation of isocitrate, yielding alpha-ketoglutarate and CO2 via NADP+ to NADPH conversion. Subsequent studies confirmed the recurrent IDH mutations in up to 70% of secondary gliomas and in 10% of AML cases. In addition, the somatic mutation of cancer-associated IDH1 is a point mutation resulting in various amino-acid substituents at Arginine132 (IDH1 R132), a key residue found in the enzyme's active site that when mutated, results in the loss-of-function in metabolizing isocitrate but confers a gain-of-function to produce the oncometabolite 2-hydroxyglutarate (2HG). This in effect defines IDH1 as an oncogene and provides an extraordinary opportunity to discover chemical probes against mutant IDH1 that may translate into much needed new therapies for glioma and AML patients.
This assay aims to perform a synthetic-lethal screen for chemical probes specific for 2HG-producing tumor cells using matched paired cell lines (1) HT-1080-NT fibrosarcoma cell line that overproduces 2HG and (2) HT-1080-IDH1KD cell line which has IDH1 expression knocked-down. Desirable compounds are toxic to the NT fibrosarcoma cell line but not to the IDH1KD cell line. The data in this AID corresponds to the results of the qHTS against the HT-1080 IDH1KD cell line.
[1] Dang L, Jin S, Su SM. IDH mutations in glioma and acute myeloid leukemia. Trends of Mol Med. 2010; 16(9): 387-97.
[2] Dang L et al. Cancer-associated IDH1 mutations produce 2-hydroxyglutarate. Nature. 2010; 465(7300):966.
Molecular Libraries Probe Production Centers Network [MLPCN]
NIH Chemical Genomics Center [NCGC]
Assay Submitter (PI): Lenny Dang Ph.D., Agios Pharmaceuticals
Suspensions of trypsinized HT-1080-IDH1KD cells were dispensed into white, tissue culture-treated, solid 1536-well plates at 5uL/well (750 cells/well final concentration) in RPMI medium supplemented with 5% FBS. Plates were incubated at 37 degrees C for 2 hours, after which 23 nL of compounds or DMSO were delivered to each well using a pin tool. Plates were then incubated at 37 degrees C for an additional 48 hours. CellTiter-Glo viability reagent (Promega) was dispensed into wells (2.5uL/well) and incubated at room temperature for 10 minutes. The plates were measured on a PerkinElmer ViewLux plate reader for luminescent signal (clear filter, 1 sec exp.). DMSO-treated control wells and media-only (no cells) control wells were used to normalize %Activity of identified toxic compounds; DMSO-treated wells corresponded to 0%Activity (100% viability), while media-only controls were used to normalize 100%Activity (0% viability). To minimize variability between cell lines, both HT-1080-NT and HT-1080-IDH1KD lines were dispensed and treated with identical compound series in single batches.
Concentration-response curves were fitted to the signals arising from the resulting luminescence. The concentration-effect curves were then classified based on curve quality (r2), response magnitude and degree of measured activity, and compounds were subsequently categorized based on their curve class.
Potency is the fitted concentration of half-maximal effect.

SMILES	Potency	activity, negative = toxicity
COC(=O)COc1cccc2c(=O)n(CC(=O)NCCc3ccc(OC)c(OC)c3)ccc12	inactive	
CC(NC(=O)c1ccccc1F)c1cccc2ccccc12 (stereo unspecified)	inactive	
CCNC(=O)c1cc2c(c(-c3cccc(-c4cncnc4)c3)n1)[C@H](CCO)N(C(C)=O)C2	inactive	
Cc1cc(NC(=O)CCC(=O)N(c2cccc(F)c2)C(C(=O)NC2CCCC2)c2ccncc2)no1 (stereo unspecified)	inactive	
Nc1nc2c(ncn2[C@@H]2O[C@H](CNS(=O)(=O)N3CCc4ccccc4C3)[C@@H](O)[C@H]2O)c(=O)[nH]1	inactive	
NC(c1csc(NC(=O)Nc2cccc(C(F)(F)F)c2)n1)C1CCCCC1 (stereo unspecified)	14.6 µM (active)	
CC1(C(=O)NS(=O)(=O)Cc2cccc(Cl)c2)CCN1C(=O)Cc1ccccc1 (stereo unspecified)	inactive	
COc1ccc(C2=NN(c3ccccc3)C(c3cccs3)C2)cc1 (stereo unspecified)	inactive	
CC(=O)Nc1ccc(C=Cc2ccc([N+](=O)[O-])cc2)cc1	inactive	
Clc1cccc(-c2nc(NCC3CCCO3)c3ccccc3n2)c1 (stereo unspecified)	inactive	
CCn1cc(CN2CCC(C(=O)Nc3cccc(-c4cccc(Cl)c4)c3)CC2)c(C)n1	20.6 µM (active)	
C[C@H]1Cn2cnc(C(=O)N[C@H](C)c3ccccc3)c2C(=O)N1	inactive	
COc1ccc(CC(=O)NC2CCSc3ccccc32)cc1OC (stereo unspecified)	inactive	
CCc1ccc(-n2c(SCc3cc(=O)n4cc(Br)ccc4n3)nc3[nH]ncc3c2=O)cc1	18.4 µM (active)	
Cc1c(CCO)c(=O)[nH]n1C(=O)c1c(F)cccc1F	6.31 µM (active)	
C=CCNc1cnn(-c2ccc(C)cc2)c(=O)c1Cl		5.14% [at 9.24 µM]
CCOC(=O)C1C(C)C(C(C)(C)C)N(S(=O)(=O)c2ccc(C)cc2)C1c1ccccc1 (stereo unspecified)	inactive	
CCOC1=C2CN(S(=O)(=O)c3ccc(C)cc3)[C@H](c3cccs3)C[C@H]2[C@H]2C(=O)N(c3ccccc3)C(=O)[C@H]2C1	inactive	
COc1ccc2sc(-c3ccc(N(C)C)cc3)c(-c3ccc4cc[nH]c4c3)c2c1	inactive	
CN(Cc1ccccc1)CC(O)COc1ccc(CNCc2cc3ccccc3s2)cc1 (stereo unspecified)	20.6 µM (active)	
CCOC(=O)C1CCN(CCC(=O)Nc2cccc(C)c2)CC1	inactive	
COc1ccc2oc(=O)cc(-c3cc4ccccc4o3)c2c1	inactive	
CC(C)CC1C(=O)N(Cc2cn(CC3CCCCC3)nn2)CCS(=O)(=O)N1Cc1ccc(-c2ccc(Cl)cc2)cc1 (stereo unspecified)	inactive	
Cc1ccc(C(=O)N/N=C/c2cccc3ccccc23)cn1	inactive	

SMILES	Potency	activity, negative = toxicity
CC(C)C[C@@H]1COc2cc(N3CCC[C@@H]3CO)ccc2S(=O)(=O)N1	inactive	
COc1ccc(OC)c(C2C3=C(N=c4s/c(=C\c5cccc(O)c5)c(=O)n42)c2ccccc2CC3)c1 (stereo unspecified)	20.6 µM (active)	
Cc1cc(Br)cn2c(Cc3ccccc3C(F)(F)F)c(C3CCCCC3)nc12	inactive	
CCCCCn1nnnc1C1c2ccccc2C(=O)N1Cc1ccco1 (stereo unspecified)	inactive	
Cc1cc(C)nc(SCC(=O)N(C)C)n1	inactive	
O=C(N/N=C/c1ccccc1O)C1CCCC1	23.1 µM (active)	
CCOC(=O)/C(=C\c1ccc([N+](=O)[O-])cc1)C(=O)c1cc(C(C)=O)c(Nc2ccccc2)s1	inactive	
COc1ccc(C(=O)N[C@H](C(=O)NCc2ccccc2)C(C)C)cc1	inactive	
Cc1cccc(C(=O)NC2CCN(CC(=O)Nc3cccc(Cl)c3)CC2)c1	inactive	
COCCNC(=O)C1(C)CCCN(Cc2cccc(F)c2)C1 (stereo unspecified)	inactive	
Cn1cc(C(=O)c2ccc(Cl)cc2Cl)cc1C(=O)NN	inactive	
Cc1ccn2c(-c3csc(Nc4ccc(C(=O)O)cc4)n3)c(C)nc2c1	inactive	
c1ccc2c(c1)nnn2-c1ccncc1	inactive	
NC(Cc1ccc(F)cc1)c1csc(Nc2nncc3ccccc23)n1 (stereo unspecified)	25.9 µM (active)	
CCOC(=O)C1CCN(c2c(Nc3cc(C)cc(C)c3)c(=O)c2=O)CC1	4.61 µM (active)	
CCc1nc2c(OCc3ccc(F)c(F)c3)cccn2c1N(C)C(=O)c1ccco1	inactive	
CC(C)N1C(=O)c2ccccc2NC(=O)C1C(=O)NCc1cccs1 (stereo unspecified)	inactive	
CC1(c2cccc(Br)c2)NC(=O)N(CC(=O)NCCC2=CCCCC2)C1=O (stereo unspecified)	inactive	
CCOc1ccc(-c2cc(C(=O)N/N=C/c3ccc(O)cc3)c3ccccc3n2)cc1	5.8 µM (active)	
CC(=O)N1C[C@@H](CO)[C@@H](N(C)C(=O)c2ccco2)C[C@H]1c1ccccc1	inactive	
COc1ccc(OC)c(Cc2nnc(CCC(=O)NC3CCCC3)o2)c1	inactive	
C=CCNC(=O)/C(=C\c1cccc([N+](=O)[O-])c1)NC(=O)c1ccccc1	inactive	
Cc1ccc([C@H]2N[C@]3(CCCN(CC4CCCCC4)C3=O)[C@H]3C(=O)N(Cc4ccccc4)C(=O)[C@@H]23)cc1	inactive	
C#CCNC(=O)C[C@@H]1C[C@@]2(C(=O)OCC)CCCC=C2N(Cc2ccco2)C1=O	inactive	

SMILES	Potency	activity, negative = toxicity
Cc1ccccc1NC(=O)Cc1nc(COC(=O)C(C)(C)Oc2ccc(Cl)cc2)cs1	inactive	
CCOc1ccc(C(CC(=O)O)NC(=O)Cc2ccccc2)cc1OC (stereo unspecified)	inactive	
CCCCCCn1c(SCC(=O)c2ccccc2)nc2c1c(=O)[nH]c(=O)n2C	inactive	
Cc1c(/C=N/N2C(=O)C3C4C=CC(C4)C3C2=O)c2ccccc2n1C (stereo unspecified)	inactive	
CC[C@H]1CN2CCc3cc(OC)c(OC)cc3[C@@H]2C[C@@H]1C[C@H]1NCCc2cc(OC)c(OC)cc21	0.13 µM (active)	
CC1=C/C(=N\OS(=O)(=O)c2ccccc2)C=CC1=O	20 µM (active)	
COc1cccc(C(=O)Nc2ccc(N3CCN(C(=O)c4ccco4)CC3)cc2)c1	11.6 µM (active)	
CCCCCCCCn1c2c(c(=N)c3c1CCC3)CCCC2	8.2 µM (active)	
CCCCn1nnnc1C(c1ccccc1)N1CCN(c2ccccc2OC)CC1 (stereo unspecified)	inactive	
O=C(Nc1ccc(Cl)cc1)c1csc([C@H]2C[C@H](O)[C@@H](CO)O2)n1	inactive	
COc1ccccc1-n1c(SCC(=O)Nc2ccc(Cl)cc2)nc(O)c(Cc2ccccc2)c1=O	inactive	
Cc1ccccc1C(=O)N1CCN(c2ccc(NC(=O)c3cccs3)cc2)CC1	inactive	
COc1ccc(NC2CCCN(C(=O)c3ccccc3-c3ncc[nH]3)C2)cc1 (stereo unspecified)	inactive	
O=S1(=O)C[C@@H](N2CCN(CCO)CC2)[C@H](COCc2ccccc2)N1	inactive	
CCOC(=O)c1ccccc1OC(=O)Oc1ccccc1C(=O)OCC	inactive	
Cc1nc2ccccc2nc(C)c1=NOCc1ccc(Cl)cc1Cl	inactive	
O=C(NCc1cccnc1)Nc1ccccc1F	inactive	
C=CCSc1nc2c(c(=O)[nH]c(=O)n2C)n1Cc1ccccc1	inactive	
COc1ccc(-n2nc3c(N4CCC(C(=O)NCc5ccccc5)CC4)nnc(C)c3c2C)cc1	inactive	
C=CCN1CCN(c2ccncc2S(=O)(=O)N2CCN(C)CC2)CC1	inactive	
COc1cccc(-n2c(SCC(=O)NC3CCCCC3)nc3n[nH]c(C)c3c2=N)c1	18.4 µM (active)	
Cc1occc1C(=O)NNC(=S)NCC(C)C	inactive	
Cc1cc(C)n(-c2ccc(C(=O)O)cc2[N+](=O)[O-])n1	inactive	
CC(C)Cc1ccc(-c2cc3nc(NCc4cccc(Cl)c4)ccn3n2)cc1	20.6 µM (active)	

SMILES	Potency	activity, negative = toxicity
CCC(CO)Oc1cc(NCc2ccccc2)c2ncn(C3CCCC3)c2c1 (stereo unspecified)	inactive	
CC1(C)CC(=O)C=C(c2ccccc2CO)C1=O	inactive	
Cc1ccc(Cn2c(C)c(C(=O)NCc3ccccc3C(F)(F)F)sc2=O)cc1	inactive	
CCCCN1CC(N2CCN(Cc3cccc(C)c3)CC2)CS1(=O)=O (stereo unspecified)	inactive	
Cn1cc([N+](=O)[O-])c(C(=O)Nc2ccc3c(c2)OCCO3)n1	11.2 µM (active)	
COc1ccc(/C=N/Nc2ccccc2C(=O)O)cc1	inactive	
CC(OC(=O)c1ccc(NC(=O)CC#N)cc1)C(=O)Nc1ccc(S(=O)(=O)N2CCCC2)cc1 (stereo unspecified)	inactive	
COCCn1cnc2c1c(=O)n(Cc1ccc(Br)cc1)c(=O)n2Cc1ccccc1	inactive	
CNC(=O)C[C@H]1C(=O)N(Cc2ccccc2)C[C@@H]1CSC	inactive	
CC1(Oc2ccc(Cl)cc2)CCN(Cc2csc3ccccc23)C1 (stereo unspecified)	inactive	
O=C(CNC(=O)c1cccs1)N/N=C/c1cccc(Br)c1	inactive	
COc1cc2c(=O)n(C)c3ccccc3c2cc1OC	inactive	
CC(=O)NN1C(=O)c2ccccc2NC1c1ccccc1 (stereo unspecified)	inactive	
Cc1ccc2nc(-c3ccncc3)cc(C(=O)Nc3ccc4c(c3)OCCO4)c2c1	9.2 µM (active)	
O=C(CSc1ccccc1)Nc1nnc(/C=C/c2ccccc2)s1	18.4 µM (active)	
O=C(c1ncn2c1c(=O)[nH]c1ccccc12)N1CCc2ccccc2C1	inactive	
CC1(C(=O)Nc2cccc3c2CCCC3)CCN1C(=O)C1(c2ccccc2)CC1 (stereo unspecified)	inactive	
CC(C)c1ccc(NC(=O)[C@@H](NC(=O)N2CC(=O)Nc3ccccc32)C(C)C)cc1	13 µM (active)	
CCCNC(=O)c1cc(C2CCCCN2C(=O)OC)on1 (stereo unspecified)	inactive	
O=C(c1ccc(CS(=O)Cc2ccccc2Cl)o1)N1CCN(c2ccccc2)CC1 (stereo unspecified)	inactive	
O=C(NN=Cc1ccccc1O)NN=Cc1ccccc1O	8.2 µM (active)	
CCOc1ccc(NC(=O)c2nc(SCC)ncc2Cl)cc1	inactive	
COC(=O)c1ccc2nc(-c3cccc(Br)c3)c(Cc3ccccc3C(F)(F)F)n2c1	inactive	
CCc1nc2ccc(C(=O)N(C)Cc3ccco3)cn2c1N(C)C(=O)Cc1ccccc1	inactive	
